Assay outcomes (PubChem BioAssay)
V-ATPase pH = yeast V-ATPase proton transport regulation by pHLuorin | response, % at 10 µM | S. cerevisiae, pHLuorin cytosolic pH fluorescence | 350,000 compounds, 0.37% hits | AID 504577; in the data active = response mostly above about 7.3%, no sharp cut-off; inactive = mostly below about 5.4%; also: actives read high
MEX-5 binding = C. elegans MEX-5 TCR-2 RNA binding activity | MEX-5/FITC-TCR2 RNA binding, fluorescence polarization; stronger effect = lower value | activity score (negative = inhibition of binding), % at 10 µM | 300,000 compounds, 0.38% hits;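 active = inhibition past about -25% in most replicates, and total fluorescence under double the plate's negative control median, limit read from the data; inconclusive = replicates evenly split on the limit, or fluorescence at least double controls; inactive = too little inhibition in most replicates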
m5-HT2A agonist = mouse HTR2A agonism via beta-arrestin recruitment; P35363; CHO-K1 mHTR2A beta-arrestin complementation, luminescence; percent of 30 µM serotonin response; activation, % at 7.6 µM; 360,000 compounds, 0.66% hits; AID 624169;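 active = activation above a run cutoff, the mean activation of all tested compounds plus 3 SD, cut at about 14% in these data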
JMJD2C inh = inhibitors of human GASC-1 (JMJD2C) demethylase | Q9H3R0 | 330,000 compounds, 0.069% hits | inhibition, % at 2.35 µM | GST-JMJD2C(1-420) H3K9me3 demethylation, DELFIA europium;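 active = more than half of a compound's replicate wells show inhibition beyond 50%, single wells judged on their own value; inconclusive = some, but no more than half, of replicates pass 50% inhibition; inactive = no replicate passes 50% inhibition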;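 also: signal counts dimethyl H3K9 product captured on neutravidin plate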
Exocytosis inh = lytic granule exocytosis inhibition. inhibition, % at 10 µM. AID 651702. 360,000 compounds, 0.66% hits. TALL-104 LAMP-1 surface exposure, flow cytometry; cells stimulated with thapsigargin and PMA;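 active = inhibition above about 55%, limit read from the data; inconclusive = no clear call, values can overlap the other calls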
VLA-4 inh = inhibition in a human VLA-4 binding assay; P13612; VLA-4 expressing cells, ligand binding flow cytometry; inhibition, % (about 7 µM as worked out from the volumes in the protocol); 330,000 compounds, 0.2% hits; AID 2557; in the data active = inhibition above about 50%
Target sequence (P13612 whole entry, looked up): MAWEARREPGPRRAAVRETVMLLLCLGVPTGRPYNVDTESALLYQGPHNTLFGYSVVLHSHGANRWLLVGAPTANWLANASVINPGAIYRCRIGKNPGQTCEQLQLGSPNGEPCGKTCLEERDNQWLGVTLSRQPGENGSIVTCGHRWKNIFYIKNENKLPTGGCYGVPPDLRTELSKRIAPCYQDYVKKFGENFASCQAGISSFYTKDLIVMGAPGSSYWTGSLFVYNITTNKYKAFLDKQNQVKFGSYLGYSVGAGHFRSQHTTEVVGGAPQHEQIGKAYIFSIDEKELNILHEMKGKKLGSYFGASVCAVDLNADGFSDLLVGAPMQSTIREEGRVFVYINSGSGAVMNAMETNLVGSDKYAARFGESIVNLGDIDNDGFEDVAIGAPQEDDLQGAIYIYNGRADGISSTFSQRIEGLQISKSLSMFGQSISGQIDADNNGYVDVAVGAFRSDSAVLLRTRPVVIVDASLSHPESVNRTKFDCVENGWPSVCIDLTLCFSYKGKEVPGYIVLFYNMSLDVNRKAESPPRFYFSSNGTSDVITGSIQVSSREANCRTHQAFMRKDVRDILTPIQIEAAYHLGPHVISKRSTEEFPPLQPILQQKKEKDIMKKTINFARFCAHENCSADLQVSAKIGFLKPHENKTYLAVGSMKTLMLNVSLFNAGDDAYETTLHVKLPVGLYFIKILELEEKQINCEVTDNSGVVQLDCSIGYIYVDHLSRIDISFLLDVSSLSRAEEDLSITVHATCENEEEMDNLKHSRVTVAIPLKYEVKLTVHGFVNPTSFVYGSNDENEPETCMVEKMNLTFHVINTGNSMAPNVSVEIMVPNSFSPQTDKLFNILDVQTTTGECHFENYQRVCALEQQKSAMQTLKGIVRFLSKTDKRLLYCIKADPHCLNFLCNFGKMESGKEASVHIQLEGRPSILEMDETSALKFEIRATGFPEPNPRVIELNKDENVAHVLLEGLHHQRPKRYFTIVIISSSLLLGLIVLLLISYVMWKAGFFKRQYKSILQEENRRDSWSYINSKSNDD
Of the large screens only hits and unclear results are named; the others gave an inactive call. Hits are enriched below; roughly 2.2% of the tested compounds scored in any of these assays.

O=C(CCc1nc(-c2ccccc2)c(-c2ccccc2)o1)OCc1ccc(Cl)cc1	none
O=[N+]([O-])c1ccc(Sc2cccc[n+]2[O-])c2nonc12	Exocytosis inh 96.5 (no result: VLA-4 inh)
Cc1ccc(-n2c(Cc3cccn3C)nnc2SCC(=O)N2CCN(c3ccccc3)CC2)cc1	V-ATPase pH 20.3 (no result: MEX-5 binding)
CCOC(=O)N1CCN(/C=C(\C#N)c2nc3ccccc3s2)CC1	MEX-5 binding -50
COc1ccc(CC(=O)n2[nH]c(=O)cc(C)c2=O)cc1OC	none
CCOc1ccccc1Nc1nnc(C)c(=O)[nH]1	V-ATPase pH 14.8
CCC(NC(C)C)C(O)c1ccc(O)c(O)c1 (centres undefined)	MEX-5 binding -28.5
COc1cc2cccc(OC)c(=O)c2c(O)c1OC	none
Cc1ccc(NCCC(=O)c2cccc([N+](=O)[O-])c2)c(C)c1	none
O=C(COC(=O)c1ccc(S(=O)(=O)N2CCCCC2)cc1)NCc1ccccc1	none (no result: MEX-5 binding)
COc1ccc(/C=N/N=C2/CC(C)(C)Cc3n[nH]c(=O)cc32)cc1	MEX-5 binding -81.3
COc1ccccc1NC(=S)NCCSc1ccc(Cl)cc1	none
COc1ccc(N2C(=O)N3[C@H](c4ccc(Cl)cc4)[C@@H]4C(=O)N(C5CCCCC5)C(=O)[C@@H]4[C@]3(Cc3ccc(Cl)cc3)C2=O)cc1	none
CC1CCN(c2nc3ccccc3nc2C(C#N)C(=O)NC2CCCCC2)CC1 (centres undefined)	MEX-5 binding -29 (no result: V-ATPase pH, m5-HT2A agonist, Exocytosis inh)
C/C(=N/Nc1ccc(C(=O)O)cc1)c1ccc(O)c(O)c1O	MEX-5 binding -41 (no result: VLA-4 inh)
CC(=O)c1nnn(-c2ccccc2C#N)c1C	none
Cc1ccc(NC(=O)c2cccc(S(=O)(=O)N(C)c3ccccc3)c2)cc1S(=O)(=O)N1CCOCC1	none
C[C@H](CO)N1C[C@H](C)[C@@H](CN(C)CC2CC2)Oc2c(NC(=O)C3CC3)cccc2C1=O	none (no result: MEX-5 binding, JMJD2C inh, VLA-4 inh)
O=C1c2ccccc2NC(c2cccc([N+](=O)[O-])c2)N1CCc1ccccc1 (centres undefined)	Exocytosis inh 76
CCn1cc(S(=O)(=O)N2CCN(Cc3ccc(F)cc3)CC2)cn1	none
COc1ccc2c3c([nH]c2c1)C1CC2C(CC(O)C(OC)C2C(=O)O)CN1CC3 (centres undefined)	MEX-5 binding -34.6
CCCNC(=O)c1ccc2c(c1)C1C3CCC(C3)C1C(c1ccccc1)N2 (centres undefined)	V-ATPase pH 18.6
Cc1ccc(Oc2nc3ccccn3c(=O)c2/C=C(\C#N)C(=O)NC2CCS(=O)(=O)C2)cc1 (centres undefined)	Exocytosis inh 74
CN1C(=O)c2ccccc2NC(=O)[C@]12O[C@@H]2c1cccc(O)c1	MEX-5 binding -44
O=C(C#Cc1cccc([N+](=O)[O-])c1)c1ccccc1	Exocytosis inh 70.0
CCOC(=O)c1cc(C(=O)OCC)c(=O)[nH]c1N1CCCC1	none
CCc1cc[n+](-c2nc([O-])sc2C=O)cc1	MEX-5 binding -50.2
CC(=NNc1nc2ccccc2o1)c1cc2ccccc2cn1	Exocytosis inh 101 (no result: MEX-5 binding, JMJD2C inh, VLA-4 inh)
COc1ccc(NC(=O)N(C)C[C@H]2Oc3c(NS(=O)(=O)c4cn(C)cn4)cccc3C(=O)N([C@H](C)CO)C[C@@H]2C)cc1	JMJD2C inh 57.9 (no result: MEX-5 binding)
COc1ccc2nc(N3CCCC3)c(C#N)cc2c1	V-ATPase pH 11
COc1cccc(-n2nnc3c(=O)n(Cc4ccccc4F)cnc32)c1	JMJD2C inh 92.3
CN1CCN(S(=O)(=O)c2cccc(C(=O)N(Cc3nnc(-c4ccccc4Cl)o3)C3CC3)c2)CC1	none
O=C(O)c1ccccc1N/N=C/c1c(Sc2nnnn2-c2ccccc2)nc2ccccn2c1=O	MEX-5 binding -26
N#CCCN(Cc1cccnc1)S(=O)(=O)c1ccc2ccccc2c1	none (no result: V-ATPase pH, MEX-5 binding)
Cc1nc2ccc(CN(C)c3ccc(C(=O)N[C@@H](CCC(=O)O)C(=O)O)s3)cc2c(=O)[nH]1	VLA-4 inh 52 (no result: V-ATPase pH, m5-HT2A agonist, Exocytosis inh)
C=CCN(CC=C)Cc1c(O)ccc2c1oc(=O)c1ccccc12	JMJD2C inh 79
N#C/C(N=Nc1ccccc1O)=N\Nc1ccccc1O	JMJD2C inh 87
CCc1c(C)nc(SCC(=O)NNC(=O)c2ccco2)[nH]c1=O	MEX-5 binding -37.0
COc1ccc(/C(N)=N/OC(=O)Cc2ccc(C)cc2)cc1	none
CC(C)OC(=O)CNc1n[nH]c(=S)[nH]c1=O	none (no result: VLA-4 inh)
O=C(N1CCOCC1)C12CCC3CC(CC(C3)C1)C2	none
CCCNS(=O)(=O)c1cccc(C(=O)OCc2cc(=O)oc3cc(OC)ccc23)c1	Exocytosis inh 70.1
CCOc1ccc(C(=O)Nc2cnn(Cc3ccc(Cl)c(Cl)c3)c2)cc1	V-ATPase pH 40.0
Cc1ccc(-c2nn3c(C)nnc3c3ccccc23)cc1S(=O)(=O)NC(C)(C)CO	none
COc1cc2c(cc1OC)C(c1ccc(N(C)C)cc1)CC(=O)N2 (centres undefined)	none
Cc1cccc(OCC(=O)Nc2ccccc2N2CCCCC2)c1C	V-ATPase pH 8.8
CN(CC(=O)Nc1ccccc1Br)C(=O)c1cccnc1Nc1cccc(C(F)(F)F)c1	none
CCOC(=O)CC(=O)COc1nc2cc3c(nc2o1)CCCC3	none
COc1ccc(NC(=O)c2cc3ccc(O)cc3o/c2=N\O)cc1	Exocytosis inh 66
CCCCCC(=O)N1C[C@@H](O)[C@H](n2cc(COC(=O)c3ccccc3)nn2)C[C@@H]1c1ccc(Cl)cc1	none (no result: V-ATPase pH, MEX-5 binding, JMJD2C inh, VLA-4 inh)
CCN1CCN(CCCNC(=O)c2ccc(/C=C3/Sc4ccccc4N(Cc4ccccc4F)C3=O)cc2)CC1	Exocytosis inh 69.8
Cc1ccc(/C=C/C(=O)N2CC(C)CC(C)C2)o1 (centres undefined)	Exocytosis inh 102
C[C@H](CO)N1C[C@H](C)[C@@H](CN(C)C(=O)Nc2ccc(C(F)(F)F)cc2)Oc2c(NC(=O)Nc3ccc(C(F)(F)F)cc3)cccc2C1=O	m5-HT2A agonist 15.5 (no result: MEX-5 binding)
CCOC(=O)N1CCN(CC(=O)Nc2sc(CC)cc2C(=O)c2ccc(OC)cc2)CC1	none
Cc1cccn2c(=O)c(/C=C(\C#N)C(=O)NC3CCS(=O)(=O)C3)c(Oc3ccccc3Cl)nc12 (centres undefined)	none
CSCCC(NC(=O)c1ccccc1)C(=O)N1CCN(C(=O)c2ccccc2)CC1 (centres undefined)	none (no result: MEX-5 binding)
CCOC(=O)C1=C(CN2CC(C)CC(C)C2)NC(=O)NC1c1ccc2c(c1)OCO2 (centres undefined)	none
Cc1ccccc1Oc1nc2c(C)cccn2c(=O)c1/C=C(\C#N)C(=O)NC1CCS(=O)(=O)C1 (centres undefined)	Exocytosis inh 82
O=C(O)CSc1cc(NS(=O)(=O)c2ccc(Cl)cc2)c2ccccc2c1O	none
